PMC5700166

Columns and labels:
GST-Hu-p50 = GST-Hu-p50 (Homo sapiens, UniProt P19838 7-356); assay: protein-binding microarray (PBM); PBM: ~300 nM protein, 6 mM HEPES pH 7.8, 80 mM KCl, 0.5 mM EDTA, 0.5 mM EGTA, 6% glycerol, 35 ng/ul poly-dIdC, 1% milk, 1 h, room temperature; Ap Aiptasia and Nv Nematostella (sea anemones) / Co Capsaspora / Aq Amphimedon (sponge) / Dm Drosophila / Hu human; RHD is the Rel homology domain; high values mean tight binding; settings: dsDNA, one strand shown
[1] = molecular target: T1, GST-Nv-NF-kB (Ser allele) (Nematostella vectensis, UniProt A7UNT2 2-411); assay: as above; settings: dsDNA, one strand shown
T1 sequence: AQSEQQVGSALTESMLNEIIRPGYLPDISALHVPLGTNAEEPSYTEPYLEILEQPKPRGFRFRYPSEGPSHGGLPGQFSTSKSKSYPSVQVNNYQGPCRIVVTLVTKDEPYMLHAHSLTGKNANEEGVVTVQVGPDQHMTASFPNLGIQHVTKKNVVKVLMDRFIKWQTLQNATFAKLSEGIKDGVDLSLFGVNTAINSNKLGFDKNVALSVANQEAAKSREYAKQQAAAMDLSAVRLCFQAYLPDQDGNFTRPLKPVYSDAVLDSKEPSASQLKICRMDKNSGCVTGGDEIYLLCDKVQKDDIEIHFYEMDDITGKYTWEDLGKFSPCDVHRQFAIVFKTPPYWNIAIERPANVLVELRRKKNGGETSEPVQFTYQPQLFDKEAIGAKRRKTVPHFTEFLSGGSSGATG

Chain of GST-Hu-p50 (P19838 7-356): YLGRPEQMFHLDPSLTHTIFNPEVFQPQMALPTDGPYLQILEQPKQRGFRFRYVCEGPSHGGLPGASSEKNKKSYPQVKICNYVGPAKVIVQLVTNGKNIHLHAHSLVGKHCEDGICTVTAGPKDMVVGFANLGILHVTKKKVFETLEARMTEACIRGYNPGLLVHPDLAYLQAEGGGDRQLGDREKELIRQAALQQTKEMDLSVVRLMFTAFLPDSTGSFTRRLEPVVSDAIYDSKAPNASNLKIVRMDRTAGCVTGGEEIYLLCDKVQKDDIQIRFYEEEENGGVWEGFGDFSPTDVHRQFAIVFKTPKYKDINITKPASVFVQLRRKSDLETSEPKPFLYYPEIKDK

| Sequence | binding signal (GST-Hu-p50) | binding signal [1] |
| --- | --- | --- |
| CCGATTAACATCACCCAAAGTTTTGATGTTAATCGGGTCTTGATTCGCTTGACGCTGCTG | 1.11 z-score | – |
| CCGATTAACATCACCCCATCTCGTGATGTTAATCGGGTCTTGATTCGCTTGACGCTGCTG | 1.44 z-score | – |
| CCGATTAACATCAAAAATTCCCATGATGTTAATCGGGTCTTGATTCGCTTGACGCTGCTG | 5.24 z-score | – |
| CCGATTAACATCAAACTTTTCCCTGATGTTAATCGGGTCTTGATTCGCTTGACGCTGCTG | 3.53 z-score | – |
| CCGATTAACATCAGGAAATTTCATGATGTTAATCGGGTCTTGATTCGCTTGACGCTGCTG | 1.06 z-score | – |
| CCGATTAACATCAACCAATTCCCTGATGTTAATCGGGTCTTGATTCGCTTGACGCTGCTG | 2.54 z-score | – |
| CCGATTAACATCACAATTTTCCCTGATGTTAATCGGGTCTTGATTCGCTTGACGCTGCTG | 4.58 z-score | – |
| CCGATTAACATCAATTAGGTGGGTGATGTTAATCGGGTCTTGATTCGCTTGACGCTGCTG | 1.64 z-score | – |
| CCGATTAACATCAAAGATTTCCCTGATGTTAATCGGGTCTTGATTCGCTTGACGCTGCTG | 4.86 z-score | – |
| CCGATTAACATCAGGACAATCCCTGATGTTAATCGGGTCTTGATTCGCTTGACGCTGCTG | 1.84 z-score | – |
| CCGATTAACATCAGGAAAGTTCCTGATGTTAATCGGGTCTTGATTCGCTTGACGCTGCTG | 1.06 z-score | – |
| CCGATTAACATCAGGAAAAAACCTGATGTTAATCGGGTCTTGATTCGCTTGACGCTGCTG | 2.63 z-score | – |
| CCGATTAACATCACCCATTTCCGTGATGTTAATCGGGTCTTGATTCGCTTGACGCTGCTG | 1.88 z-score | – |
| CCGATTAACATCAGGCGGTAAGGTGATGTTAATCGGGTCTTGATTCGCTTGACGCTGCTG | 1.29 z-score | – |
| CCGATTAACATCACGGCAATCCCTGATGTTAATCGGGTCTTGATTCGCTTGACGCTGCTG | 1.12 z-score | – |
| CCGATTAACATCACGGACACCCCTGATGTTAATCGGGTCTTGATTCGCTTGACGCTGCTG | 1.06 z-score | – |
| CCGATTAACATCACAAATTTCCCTGATGTTAATCGGGTCTTGATTCGCTTGACGCTGCTG | 5.09 z-score | – |
| CCGATTAACATCAAAAGTTTCCCTGATGTTAATCGGGTCTTGATTCGCTTGACGCTGCTG | 5.09 z-score | – |
| CCGATTAACATCAGTGATTAAGGTGATGTTAATCGGGTCTTGATTCGCTTGACGCTGCTG | 1.25 z-score | – |
| CCGATTAACATCAGGGGTATACCTGATGTTAATCGGGTCTTGATTCGCTTGACGCTGCTG | 1.99 z-score | – |
| CCGATTAACATCAAAAATTCCATTGATGTTAATCGGGTCTTGATTCGCTTGACGCTGCTG | 1.07 z-score | – |
| CCGATTAACATCAAAAAATTACCTGATGTTAATCGGGTCTTGATTCGCTTGACGCTGCTG | 4.27 z-score | – |
| CCGATTAACATCAGATTATCCCCTGATGTTAATCGGGTCTTGATTCGCTTGACGCTGCTG | 4.03 z-score | – |
| CCGATTAACATCAGGGCAAACCCTGATGTTAATCGGGTCTTGATTCGCTTGACGCTGCTG | 1.57 z-score | – |
| CCGATTAACATCAGGGAAAAAAATGATGTTAATCGGGTCTTGATTCGCTTGACGCTGCTG | 4.58 z-score | – |
| CCGATTAACATCAGGGAAGGACCTGATGTTAATCGGGTCTTGATTCGCTTGACGCTGCTG | 1.18 z-score | – |
| CCGATTAACATCACCGAACTAACTGATGTTAATCGGGTCTTGATTCGCTTGACGCTGCTG | 1.23 z-score | – |

| Sequence | binding signal (GST-Hu-p50) | binding signal [1] |
| --- | --- | --- |
| CCGATTAACATCAGGGGTTACACTGATGTTAATCGGGTCTTGATTCGCTTGACGCTGCTG | 1.37 z-score | – |
| CCGATTAACATCACCGGATTTCCTGATGTTAATCGGGTCTTGATTCGCTTGACGCTGCTG | 2.28 z-score | – |
| CCGATTAACATCAAGGGAAAAAATGATGTTAATCGGGTCTTGATTCGCTTGACGCTGCTG | 4.89 z-score | – |
| CCGATTAACATCAATTTATCCCCTGATGTTAATCGGGTCTTGATTCGCTTGACGCTGCTG | 4.37 z-score | – |
| CCGATTAACATCAGGGGAACATATGATGTTAATCGGGTCTTGATTCGCTTGACGCTGCTG | 4.06 z-score | – |
| CCGATTAACATCACCGTTTAAGCTGATGTTAATCGGGTCTTGATTCGCTTGACGCTGCTG | 1.15 z-score | – |
| CCGATTAACATCAACCAATCCCCTGATGTTAATCGGGTCTTGATTCGCTTGACGCTGCTG | 4.9 z-score | – |
| CCGATTAACATCACAAAAAATTTTGATGTTAATCGGGTCTTGATTCGCTTGACGCTGCTG | 1.65 z-score | – |
| CCGATTAACATCACCGGAAATCCTGATGTTAATCGGGTCTTGATTCGCTTGACGCTGCTG | 1.78 z-score | – |
| CCGATTAACATCATGGGGTGTGCTGATGTTAATCGGGTCTTGATTCGCTTGACGCTGCTG | 1.49 z-score | – |
| CCGATTAACATCAGGCAACCCCATGATGTTAATCGGGTCTTGATTCGCTTGACGCTGCTG | 1.09 z-score | – |
| CCGATTAACATCAAAAAACTACCTGATGTTAATCGGGTCTTGATTCGCTTGACGCTGCTG | 4.32 z-score | – |
| CCGATTAACATCAGACATTCCCATGATGTTAATCGGGTCTTGATTCGCTTGACGCTGCTG | 1.02 z-score | 2.32 z-score |
| CCGATTAACATCACCTATTCCCCTGATGTTAATCGGGTCTTGATTCGCTTGACGCTGCTG | 5.12 z-score | – |
| CCGATTAACATCAAGCCCCCCCATGATGTTAATCGGGTCTTGATTCGCTTGACGCTGCTG | 3.88 z-score | – |
| CCGATTAACATCAGGGATCTACCTGATGTTAATCGGGTCTTGATTCGCTTGACGCTGCTG | 2.74 z-score | 1.74 z-score |
| CCGATTAACATCAAATTTTTCCCTGATGTTAATCGGGTCTTGATTCGCTTGACGCTGCTG | 4.48 z-score | – |
| CCGATTAACATCAGGGGGAAGCATGATGTTAATCGGGTCTTGATTCGCTTGACGCTGCTG | 4.74 z-score | 6.05 z-score |
| CCGATTAACATCACCAAAACCCCTGATGTTAATCGGGTCTTGATTCGCTTGACGCTGCTG | 4.83 z-score | 4.14 z-score |
| CCGATTAACATCAGGGCATTACCTGATGTTAATCGGGTCTTGATTCGCTTGACGCTGCTG | 1.4 z-score | – |
| CCGATTAACATCAGGGGGTCACCTGATGTTAATCGGGTCTTGATTCGCTTGACGCTGCTG | 2.9 z-score | 2.36 z-score |
| CCGATTAACATCACGGAATTACCTGATGTTAATCGGGTCTTGATTCGCTTGACGCTGCTG | 2.38 z-score | 3.86 z-score |
| CCGATTAACATCAAGGTATTTCCTGATGTTAATCGGGTCTTGATTCGCTTGACGCTGCTG | 1.29 z-score | – |
| CCGATTAACATCAACTGGGAAAATGATGTTAATCGGGTCTTGATTCGCTTGACGCTGCTG | 2 z-score | 4.25 z-score |
| CCGATTAACATCACCATTTTCCCTGATGTTAATCGGGTCTTGATTCGCTTGACGCTGCTG | 3.64 z-score | – |
| CCGATTAACATCAGGGAAACTACTGATGTTAATCGGGTCTTGATTCGCTTGACGCTGCTG | 3.85 z-score | – |
| CCGATTAACATCATTCCACCAGGTGATGTTAATCGGGTCTTGATTCGCTTGACGCTGCTG | 1.04 z-score | – |

| Sequence | binding signal (GST-Hu-p50) | binding signal [1] |
| --- | --- | --- |
| CCGATTAACATCAGGGAGCTCCCTGATGTTAATCGGGTCTTGATTCGCTTGACGCTGCTG | 2.59 z-score | 1.82 z-score |
| CCGATTAACATCAATATACCCCCTGATGTTAATCGGGTCTTGATTCGCTTGACGCTGCTG | 4.42 z-score | 5.46 z-score |
| CCGATTAACATCAGGGATCCCCATGATGTTAATCGGGTCTTGATTCGCTTGACGCTGCTG | 4.35 z-score | 5.06 z-score |
| CCGATTAACATCAACCACCCCCTTGATGTTAATCGGGTCTTGATTCGCTTGACGCTGCTG | 4.03 z-score | 3.4 z-score |
| CCGATTAACATCAATTTGGGAAATGATGTTAATCGGGTCTTGATTCGCTTGACGCTGCTG | 1.3 z-score | 2.36 z-score |
| CCGATTAACATCAAAATTTTCCTTGATGTTAATCGGGTCTTGATTCGCTTGACGCTGCTG | 1.03 z-score | – |
| CCGATTAACATCAGGAAATCCCATGATGTTAATCGGGTCTTGATTCGCTTGACGCTGCTG | 3.19 z-score | 1.81 z-score |
| CCGATTAACATCAGGATATTCCCTGATGTTAATCGGGTCTTGATTCGCTTGACGCTGCTG | 3.1 z-score | 4.19 z-score |
| CCGATTAACATCAGGGGAGATTATGATGTTAATCGGGTCTTGATTCGCTTGACGCTGCTG | 4.94 z-score | – |
| CCGATTAACATCACCGTTTTCCCTGATGTTAATCGGGTCTTGATTCGCTTGACGCTGCTG | 3.18 z-score | – |
| CCGATTAACATCAGGTTTTTCCATGATGTTAATCGGGTCTTGATTCGCTTGACGCTGCTG | 1.41 z-score | 1.02 z-score |
| CCGATTAACATCAGGGAAATAACTGATGTTAATCGGGTCTTGATTCGCTTGACGCTGCTG | 3.76 z-score | 4.37 z-score |
| CCGATTAACATCACTGTTTTCCCTGATGTTAATCGGGTCTTGATTCGCTTGACGCTGCTG | 3.14 z-score | 6.12 z-score |
| CCGATTAACATCAAGGGGGTGACTGATGTTAATCGGGTCTTGATTCGCTTGACGCTGCTG | 3.9 z-score | 3.83 z-score |
| CCGATTAACATCATCTTTTTACTTGATGTTAATCGGGTCTTGATTCGCTTGACGCTGCTG | 1.01 z-score | – |
| CCGATTAACATCAAATTCCCAGCTGATGTTAATCGGGTCTTGATTCGCTTGACGCTGCTG | 2.81 z-score | 3.85 z-score |
| CCGATTAACATCAAAAATTTCCTTGATGTTAATCGGGTCTTGATTCGCTTGACGCTGCTG | 1.32 z-score | – |
| CCGATTAACATCAATTGCCCCCCTGATGTTAATCGGGTCTTGATTCGCTTGACGCTGCTG | 2.9 z-score | 3.84 z-score |
| CCGATTAACATCAAAGTTTTCCCTGATGTTAATCGGGTCTTGATTCGCTTGACGCTGCTG | 4.49 z-score | – |
| CCGATTAACATCAAAAATTGCCCTGATGTTAATCGGGTCTTGATTCGCTTGACGCTGCTG | 2.11 z-score | 2.01 z-score |
| CCGATTAACATCAGGAAACACCATGATGTTAATCGGGTCTTGATTCGCTTGACGCTGCTG | 1.95 z-score | – |
| CCGATTAACATCAGGTAATTCCATGATGTTAATCGGGTCTTGATTCGCTTGACGCTGCTG | 2.14 z-score | 3.72 z-score |
| CCGATTAACATCAAAATTCCCTCTGATGTTAATCGGGTCTTGATTCGCTTGACGCTGCTG | 5.19 z-score | – |
| CCGATTAACATCAGCTGAGTAGGTGATGTTAATCGGGTCTTGATTCGCTTGACGCTGCTG | 1.45 z-score | – |
| CCGATTAACATCAGGGAAAGAACTGATGTTAATCGGGTCTTGATTCGCTTGACGCTGCTG | 2.37 z-score | 3.33 z-score |
